Hits are enriched below; roughly 2.9% of the tested compounds scored in any of these assays.
ADAM10 inh – ADAM10 inhibition, QFRET primary screen. O14672. recombinant ADAM10, EDANS/DABCYL FRET peptide cleavage, 3 h. inhibition, % at 7 µM. hit rate 0.62% among 370,000. AID 720582;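 active = inhibition above a per-campaign cutoff equal to the mean of compounds falling between control-based bounds plus 3 SD, cut at about 20% in these data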;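 also: 0% = DMSO wells while the 100% control is not disclosed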
PLC-beta3 inh – inhibitors of human phospholipase C beta3. Purified PLC-beta3, fluorogenic substrate, fluorescence. inhibition, % at 12.2 µM. hit rate 0.18% among 370,000. AID 720704; in the data active = inhibition above about 11%;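 also: 0% = median of compound wells on plate and 100% = full blocker control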
PLC-gamma1 inh – PLC-gamma1 (human) inhibition, primary screen | P19174 | purified PLC-gamma1, fluorogenic substrate, fluorescence | inhibition, % at 12.2 µM | hit rate 0.84% among 370,000 | AID 720700; in the data active = inhibition above about 9.5%
ADAM17 inh – ADAM17 inhibition, QFRET primary screen; P78536; hit rate 0.83% among 370,000; AID 720648; inhibition, % at 6.95 µM; recombinant ADAM17, EDANS/DABCYL FRET peptide cleavage;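 active = inhibition above the mean of compounds lying between control limits plus 3 SD, set per campaign, cut at about 8.5% in these data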;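 also: 0% = DMSO-only wells as the low control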
KLK7 zymogen act – activators of human kallikrein-7 zymogen; activation, % at 7 µM; hit rate 0.9% among 370,000; P49862; purified proKLK7, EDANS-DABCYL substrate fluorescence; 100% is mature enzyme control, 0% vehicle;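 active = activation above the mean of all tested compounds plus 3 SD, computed per campaign excluding outliers beyond control limits, cut at about 13% in these data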
ADAM10 counter – inhibits human ADAM10 in ADAM17 exosite counter-screen; inhibition, % at 6.95 µM; shares compounds with ADAM17 inh; recombinant ADAM10, EDANS/DABCYL FRET peptide cleavage, 3 h; hit rate 47% among 2,900;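 active = mean inhibition over the triplicate runs exceeds the activity threshold set in the earlier primary screen, cut at about 20% in these data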;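 also: 0% = DMSO wells and 100% = marimastat wells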
ADAM17 confirm – human ADAM17 inhibition, confirmation; shares compounds with ADAM17 inh; recombinant ADAM17, EDANS/DABCYL QFRET peptide cleavage; inhibition, % at 6.95 µM; hit rate 65% among 2,900; AID 743257;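 active = mean inhibition across replicates above the hit cutoff set in the primary screen, cut at about 8.5% in these data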;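 also: 0% = DMSO wells and 100% = marimastat wells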
* marks the source's active call; other numbers are inactive results; i = inactive; / = no result shown.

SMILES	ADAM10 inh	PLC-beta3 inh	PLC-gamma1 inh	ADAM17 inh	KLK7 zymogen act	ADAM10 counter	ADAM17 confirm
CC(=O)Nc1ccc(S(=O)(=O)Nc2ccccc2C(=O)NCc2cccnc2)cc1	-12	-9	-1	-5	-1	/	/
COc1ccc2cc3cc(C(=O)NCCN4CCc5ccccc5C4)sc3nc2c1	-476	-114	-120	-118	-7	/	/
COC(=O)C1=C(C)N(Cc2ccc(Br)cc2)C(=S)NC1c1ccc(F)cc1 (stereo unspecified)	10	-1	5	9.3*	0	19	12*
CC(=O)OCC(=O)[C@@]12OC3(CCCC3)O[C@@H]1C[C@H]1[C@@H]3CCC4=CC(=O)C=C[C@]4(C)[C@@]3(F)[C@@H](O)C[C@@]12C	19	0	6	8.7*	1	8	6
CCn1c(SCC(N)=O)nnc1-c1cc2c(C)nn(-c3ccccc3)c2s1	-4	-5	-6	-4	0	/	/
O=C(NCc1ccccc1F)c1cccc(S(=O)(=O)NCc2ccccc2)c1	-3	-9	2	-4	0	/	/
COc1ccc2cc(C(=O)C3CCCN(C(=O)CCc4ccccn4)C3)ccc2c1 (stereo unspecified)	i	i	i	-463	3	/	/
COCCn1c(=S)[nH]c2cc(C(=O)N3CCC(C(N)=O)(N4CCCCC4)CC3)ccc2c1=O	-2	-2	0	-2	0	/	/
CS(=O)(=O)c1ccc(-c2nn[nH]n2)cc1	-3	1	0	-5	1	/	/
Nn1cnnc1N/N=C/c1ccccc1C(F)(F)F	3	-1	7	2	-1	/	/
O=C(NC(=S)NNC(=O)c1cc2ccccc2cc1O)c1ccco1	17	-37	-35	9.3*	1	4	6
Cc1ccc(Cn2c(=O)c3c(nc4n3CCCN4Cc3ccccc3)n(C)c2=O)cc1	6	10	4	10*	1	15	5
CCOC(=O)C1=CCN(S(=O)(=O)c2ccc(C)cc2)C1c1cccs1 (stereo unspecified)	17	4	6	11*	0	6	7
Cc1cc(N/N=C/c2c(O)ccc3ccccc23)nc(-c2ccccc2O)n1	8	-9	-9	9.2*	-6	-69	-9
CC(C)c1nnc(NC(=O)CCCCCN2C(=O)C3C4C=CC(C4)C3C2=O)s1 (stereo unspecified)	-5	-1	1	-2	0	/	/
CCCn1nc(NS(=O)(=O)c2cccc3nonc23)c2cc3cccc(C)c3nc21	-6	-19	-7	-4	0	/	/
CN(C(=O)COC(=O)c1ccccc1SCC(=O)N1CCCC1)C1CCS(=O)(=O)C1 (stereo unspecified)	16	-6	0	9.0*	0	-12	0
COc1ccc(Br)cc1CNC(=O)c1ccc2c(c1)N(C)CCS2	i	i	i	-295	-37	/	/
O=C(CN1CCN(Cc2ccccc2)CC1)c1ccc(Br)cc1	6	-1	2	4	0	/	/
COc1ccc(C=NNc2nc3ccccc3s2)cc1	-12	-22	-20	1	-3	/	/
Cc1cc(C)c2c(=O)[nH][nH]c2n1	5	-2	-1	12*	-1	1	7
Cc1ccc(-c2cc(C(=O)NN=Cc3c(O)ccc4ccccc34)[nH]n2)cc1C	-3	-41	-30	0	-69	/	/
N#CC(C#N)=C1C=C2C=C(N3CCCCCC3)CCC2CC1 (stereo unspecified)	-15	-96	-83	9.7*	10	0	5
CC(C)NC(=O)N(C)C[C@H]1Oc2ccc(NC(=O)Nc3ccccc3)cc2C(=O)N([C@@H](C)CO)C[C@@H]1C	-4	1	4	11*	0	2	5
O=C(Nc1cccc(-n2cccn2)c1)C1CCCN(Cc2ccccc2F)C1 (stereo unspecified)	-3	-1	5	11*	0	-9	-1
SMILES	ADAM10 inh	PLC-beta3 inh	PLC-gamma1 inh	ADAM17 inh	KLK7 zymogen act	ADAM10 counter	ADAM17 confirm
O=C(Nc1nccs1)c1cc(-c2ccccc2)nc2ccccc12	16	2	6	8	1	/	/
Cc1ccc(-n2c(C3CC3c3ccc(Cl)cc3)n[nH]c2=S)cc1 (stereo unspecified)	16	0	1	12*	0	16	12*
O=C(COc1ccc(S(=O)(=O)NC2CCCCC2)cc1)NCC1CCCO1 (stereo unspecified)	-5	0	-2	-6	0	/	/
CCN(CC)C(=O)c1ccc2sc([C@H]3C[C@H](O)[C@@H](CO)O3)nc2c1	-23	-4	0	-1	1	/	/
CCCCN(Cc1ccccc1)S(=O)(=O)c1cc2c(cc1Br)CC(C)N2C(C)=O (stereo unspecified)	17	-1	4	11*	1	16	12*
Cc1ccc(S(=O)(=O)n2ccc(-c3c(-c4ccc(Cl)cc4)noc3C)n2)cc1	3	2	1	1	0	/	/
CSc1ncccc1C(=O)OCC(=O)Nc1ccc(S(=O)(=O)N2CCCC2)cc1	9	-1	1	9.5*	1	1	6
Cc1ccc(S(=O)(=O)N(C)c2c(C)ccc(S(=O)(=O)N3CCN(C)CC3)c2C)cc1	-1	2	0	-3	1	/	/
CCOc1ccc2nc(NC(=O)C3CCN(S(=O)(=O)c4cnc[nH]4)CC3)sc2c1	-2	1	4	8.7*	1	4	7
CC(=O)Nc1ccc2[nH]c(C)cc(=O)c2c1	-69	-3	-4	-20	0	/	/
CC1(C)CC(=O)c2sc(NS(=O)(=O)c3ccc([N+](=O)[O-])cc3)nc2C1	8	4	9	16*	0	22*	8
O=S1(=O)CCN2C(c3ccc4c(c3)CCCC4)=CSC2=N1	8	11*	1	8.7*	0	24*	12*
COc1cccc(CNC(=O)CSCc2cnn(-c3ccccc3)c2-n2cccc2)c1	18	8	9	14*	0	0	4
COc1cccc(C(=O)Nc2cc(S(=O)(=O)N3CCOCC3)ccc2N2CCOCC2)c1	4	-8	-2	-2	0	/	/
COc1cc(C(O)c2nc(-c3csc4ccccc34)cs2)ccc1F (stereo unspecified)	12	-3	1	10*	0	23*	17*
C[C@H](CO)N1C[C@H](C)[C@@H](CN(C)Cc2ccc(Oc3ccccc3)cc2)Oc2c(NC(=O)c3ccncc3)cccc2C1=O	20	0	7	12*	1	13	8
C[C@@H]1CCCCO[C@@H](CN(C)Cc2ccc(Cl)c(Cl)c2)[C@@H](C)CN([C@H](C)CO)C(=O)c2cc(NC(=O)CCC(F)(F)F)ccc2O1	1	0	2	9.2*	1	43*	22*
